According to PubChem BioAssay (NCI):
The panel holds about 79,000 compounds, 15% with a hit somewhere; the sample as a whole holds those more often. No stated cut-off is given here; in the data, active means growth inhibition above about 70%; inactive means the rest.

Columns and labels:
[1] = NCI Yeast Anticancer Drug Screen. Data for the rad50 strain (AID 155);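 further: 0% = growth of vehicle-only cultures of the same strain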; settings: S. cerevisiae rad50 strain growth inhibition, active compounds read high; at 50.0 µM unless noted
In short: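 Relative growth inhibition (compound vs vehicle) was measured in yeast with a defined repair-gene alteration.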

[2] = NCI Yeast Anticancer Drug Screen. Data for the mec2-1 strain (AID 157); settings: S. cerevisiae mec2-1 strain, active compounds read high; at 50.0 µM unless noted
In short: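 Yeast mec2-1 mutant treated with compound. Readout: growth inhibition vs vehicle controls.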

[3] = NCI Yeast Anticancer Drug Screen. Data for the sgs1 mgt1 strain (AID 161);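 further: 0% = growth of cultures given vehicle only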; settings: S. cerevisiae sgs1 mgt1 strain, active compounds read high; at 50.0 µM unless noted
In short: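 Read-out: growth inhibition vs vehicle controls. Cells: mutant yeast strain deficient in DNA damage repair.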

[4] = NCI Yeast Anticancer Drug Screen. Data for the cln2 rad14 strain (AID 165);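 further: 0% = growth equal to vehicle treated cultures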; settings: S. cerevisiae cln2 rad14 strain, active compounds read high; at 50.0 µM unless noted
In short: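 cln2 rad14 yeast strain; compound exposure; growth inhibition read vs vehicle controls.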

[5] = NCI Yeast Anticancer Drug Screen. Data for the bub3 strain (AID 167); settings: S. cerevisiae bub3 mutant strain, active compounds read high; at 50.0 µM unless noted
In short: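 Screening used yeast with an engineered genetic alteration affecting cell cycle control. Compound-exposed cultures were compared with vehicle cultures, and reduced growth was taken as inhibition.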

[6] = NCI Yeast Anticancer Drug Screen. Data for the mlh1 rad18 strain (AID 175); settings: S. cerevisiae mlh1 rad18 strain growth inhibition, active compounds read high; at 50.0 µM unless noted
In short: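 Yeast w/ defined DNA-repair lesions; compound exposure; growth vs vehicle controls → % inhibition.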

Measured: growth inhibition

C=CC[N+]1(CCOC(=O)C(c2ccccc2)C2C=CCC2)CCCC1 (centres undefined)
inactive: [1] -17.1% | [2] 1.35% | [3] -6.9% | [4] -13.8% | [5] -13.9% | [6] -22.4%

C=CCC(C)(O)CCC(C)(O)CC=C (centres undefined)
inactive: [1] -1.95% | [2] -14.6% | [3] -8.3% | [4] 1.2% | [5] 0.95% | [6] 8.2%

CCC(NN)C(=O)O (centres undefined)
inactive: [1] 5.45% | [2] -14.1% | [3] -33.6% | [4] -26% | [5] -9.5% | [6] -5.35%

CC(=O)C1=CCCCC1
inactive: [1] 6.1% | [2] -2.8% | [3] -3.3% | [4] 11.7% | [5] 14.7% | [6] -7.8%
